Screens as filed in PubChem.
IL-2 act: IL-2 activation. IL-2 activation reporter assay, cell-based qHTS; stimulated with anti-CD3/CD4/CD28 beads; in transgenic mouse T cells. activation, % (series mostly up to about 46 µM). actives 0.065% (n = 360,000). AID 652025; in the data active = activation above about 50%; inconclusive = mostly about 30% to 49%
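Unstimulated transgenic mouse T cells preincubated 60 min with compound, then stimulated with anti-CD3/anti-CD4-coated beads plus anti-CD28 for 18 h at 37 degrees C. IL-2 response read as EGFP and DsRed fluorescence by plate cytometry.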
PKM2 act: increases activity of human pyruvate kinase M2; AID 1631; P14618; actives 0.34% (n = 260,000); purified PKM2, Kinase-Glo ATP luminescence, activation; response scale: 0% is enzyme alone, no compound; Potency, µM (highest dose often 57.5 µM), actives largely listed as activators; note: nearly all actives have a fitted effect of over 55% in size
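ATP formation by purified human PK-M2, quantified via coupled luciferase luminescence after 1 h at room temperature with 0.1 mM ADP and 0.5 mM PEP final.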
EPAC1 agonist: agonists of human EPAC1; O95398; EPAC1 agonist qHTS, biochemical assay; response scale: 100% = response to 6.5 mM cAMP; Potency, µM (doses to about 154 µM), usual class: activators; actives 0.073% (n = 360,000); note: nearly all actives have a fitted effect of over 60% in size
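Compounds were pinned as a concentration titration into mixtures of EPAC1 (100 nM), BODIPY-GDP-loaded Rap1B (250 nM) and GDP (50 uM). After 5 min at room temperature, fluorescence was followed for 30 min; activity was scaled to 6.5 mM cAMP.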
EPAC2 agonist: agonists of human EPAC2 (RAPGEF4); Q8WZA2; EPAC2 activation, biochemical qHTS; response scale: 100% = 6.5 mM cAMP response; Potency, µM (series often up to 154 µM), actives largely listed as activators; actives 0.079% (n = 360,000); AID 720711; note: nearly all actives have a fitted effect of over 50% in size
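In this primary screen, activation is scored as increased exchange of BODIPY-GDP from Rap1B by 100 nM EPAC2, with 50 uM GDP as competitor. Signal is normalized to the 6.5 mM cAMP agonist control.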
EPAC2 antag: antagonists of human EPAC2. Q8WZA2. EPAC2 GEF exchange of Rap1B-BODIPY-GDP, fluorescence. Potency, µM (highest dose often 114 µM), hits mostly inhibitors. actives 0.18% (n = 360,000). AID 720708; note: nearly all actives have a fitted effect of over 45% in size
EPAC1 antag: EPAC1 (human) antagonism; EPAC1 GEF assay, Rap1b-BODIPY-GDP exchange fluorescence; Potency, µM (titrated, usually from 115 µM), hits mostly inhibitors; AID 720709; O95398; actives 0.14% (n = 360,000); note: nearly all actives have a fitted effect of over 50% in size
Of the large screens only hits and unclear results are named; the others gave an inactive call. Most compounds without a hit are left out; they make up all but 0.64% or so of the library. Unless noted, calls come from the whole dose curve; as a rule, active = well fitted curve in the direction sought with a large enough effect; inconclusive = small, poorly fitted or top-dose-only effect, or another doubt; inactive = no such curve, though single readings can be large; an effect the other way counts as inactive or inconclusive.

C=CCn1c(=O)/c(=C/c2ccc(C)o2)s/c1=C(/C#N)C(=O)c1ccccc1	EPAC2 agonist 100µM
Cc1cc(C)c(C#N)c(SCCS(=O)(=O)c2ccc(Cl)cc2)n1	PKM2 act 20µM
CCN(CC)c1ccc(/C=C/C(=O)c2ccc(Br)cc2)cc1	IL-2 act inconclusive, EPAC1 agonist 100µM, EPAC2 agonist 100µM
Cc1cccc(-c2nnc(SCC#N)n2C)c1	none
CCCCCc1c2c(cc(O)c1C(=O)O)OC(=O)c1c(cc(OC)cc1C(=O)CCCC)O2	EPAC2 antag 50µM, EPAC1 antag 50µM
O=C(CCCc1c[nH]c2ccccc12)N1CCOCC1	none
COc1ccc(NC(=O)NS(=O)(=O)c2ccc(C)cc2)cn1	EPAC1 agonist 100µM (no result: PKM2 act)
COc1ccc2cc3[n+](cc2c1O)CCc1cc2c(cc1-3)OCO2	EPAC2 antag 89µM, EPAC1 antag inconclusive (no result: PKM2 act)
COc1ccc(-c2csc(NC(=O)c3ccccc3NS(=O)(=O)c3ccc(F)c(F)c3)n2)cc1	EPAC2 antag 16µM, EPAC1 antag 50µM
Cc1noc(C)c1NC(=O)N(C)C[C@@H]1Oc2ccc(NS(=O)(=O)c3c(C)noc3C)cc2C(=O)N([C@H](C)CO)C[C@H]1C	none (no result: PKM2 act)
COc1cccc(CNC(=O)C2CSC3(C)CCC(=O)N23)c1 (configuration not stated)	none (no result: PKM2 act)
COc1ccc(NC(=S)N2CCC3CC2c2c(Cl)cccc23)c(OC)c1 (configuration not stated)	none (no result: PKM2 act)
COC(=O)c1cc(S(=O)(=O)N2CCCCC2)c[nH]1	EPAC1 antag inconclusive (no result: PKM2 act)
O=C(CC[C@H]1O[C@@H](n2ccc(=O)[nH]c2=O)[C@H](O)[C@@H]1O)NCc1cccc2ccccc12	EPAC2 antag inconclusive (no result: PKM2 act)
Cc1ccc2c(CN3CCCCC3CCO)cc(=O)oc2c1 (configuration not stated)	none (no result: PKM2 act)
COC1=C(Br)C(=O)c2ncccc2C1=O	EPAC2 antag 8.9µM, EPAC1 antag inconclusive (no result: PKM2 act)
CC(=O)NC(c1ccco1)c1cc(Cl)c2cccnc2c1O (configuration not stated)	EPAC2 antag inconclusive (no result: PKM2 act)
N#C/C(=C/c1ccc(O)c(O)c1)c1nc2ccccc2[nH]1	EPAC2 antag inconclusive, EPAC1 antag 89µM (no result: PKM2 act)
O=C(O)CCC(=O)N1CCN(S(=O)(=O)c2cccs2)CC1	none
CCCn1c(C)cc(/C=C(\C#N)C(=O)OCC(=O)N(CC)c2c(N)n(Cc3ccccc3)c(=O)[nH]c2=O)c1C	none (no result: PKM2 act)
COc1cccc(CNC(=O)C2CCN(S(=O)(=O)c3ccc4c(c3)OCCO4)CC2)c1	PKM2 act 11µM
O=C1S/C(=C\c2ccc(N3CCOCC3)o2)C(=O)N1Cc1c(F)cccc1Cl	PKM2 act 2.5µM
CCN(C(=O)COC(=O)/C=C/c1c(C)nn(-c2ccccc2)c1C)c1c(N)n(Cc2ccccc2)c(=O)[nH]c1=O	none (no result: PKM2 act)
CCN(CC)c1ccc(/C=C/C(=O)c2cccnc2)cc1	none (no result: PKM2 act)
CC(OC(=O)c1ccc(C#N)cc1)C(=O)Nc1ccc(Cl)cn1 (configuration not stated)	none (no result: PKM2 act)
O=C(c1ccc2c(=O)n(Cc3ccccc3Cl)c(=S)[nH]c2c1)N1CCOCC1	none (no result: PKM2 act)
COc1cc(/C=C2\CCCc3c2nc2ccccc2c3C(=O)O)cc(Br)c1O	none (no result: PKM2 act)
CCOc1cccc(CNc2ccc(O)cc2)c1OCc1ccccc1Cl	EPAC1 antag 28µM
CC(Oc1ccc2c(=O)c(-c3ccc(Cl)cc3)c(C(F)(F)F)oc2c1)C(=O)O (configuration not stated)	none
O=C(O)c1cccc(S(=O)(=O)Nc2ccccc2-c2ccccc2)c1	none
N#Cc1c(SCC(=O)Nc2nncs2)sc2c(O)cc(=O)[nH]c12	EPAC1 antag 89µM
Clc1ccccc1CSc1cc2c(nn1)-c1ccccc1CC2	none
CN(C)S(=O)(=O)c1cccc(-c2nn(-c3ccccc3)cc2/C=C2\SC(=S)NC2=O)c1	EPAC1 antag 71µM
